# Test results as given in the supplement of paper PMC3334620.
# The full ranking holds about 33,000 sequences; the median of “E-score (-0.5 to 0.5)” is about -0.036, and the highest 2% start at about 0.37. The full list was thinned out, with the highest values kept by preference.
# Biological target: T1, Yer064c (UniProt P40041)
# T1 sequence: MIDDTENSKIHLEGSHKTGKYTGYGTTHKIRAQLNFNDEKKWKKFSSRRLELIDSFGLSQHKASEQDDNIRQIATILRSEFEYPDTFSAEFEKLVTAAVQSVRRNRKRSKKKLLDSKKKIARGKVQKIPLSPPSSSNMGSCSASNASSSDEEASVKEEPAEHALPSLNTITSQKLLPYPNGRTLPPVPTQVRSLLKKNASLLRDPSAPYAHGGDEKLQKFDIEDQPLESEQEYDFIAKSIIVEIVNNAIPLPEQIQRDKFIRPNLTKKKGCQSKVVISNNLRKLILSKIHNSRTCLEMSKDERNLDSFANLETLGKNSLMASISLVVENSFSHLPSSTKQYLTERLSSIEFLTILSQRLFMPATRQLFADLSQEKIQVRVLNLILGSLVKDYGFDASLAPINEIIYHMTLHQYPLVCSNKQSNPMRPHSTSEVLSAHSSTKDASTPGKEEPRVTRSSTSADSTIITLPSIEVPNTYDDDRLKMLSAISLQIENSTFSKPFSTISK
# Experiment: PBM E-score (8-mer binding enrichment) (E-score (-0.5 to 0.5)); higher = stronger / more preferred TF binding
# Conditions: protein concentration: 200 nM; construct: GST-full length
# Summary of the method: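 Universal all-10-mer Agilent arrays, fresh or stripped once, were converted to double-stranded form by primer extension. GST-tagged yeast transcription factors from PURExpress in vitro transcription/translation, full-length or DNA-binding domain only, were applied at about 100-200 nM and detected with fluorescent anti-GST. After masliner normalisation, the Universal PBM Analysis Suite scored each ungapped eight-base word together with its reverse complement by E-score.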
row,Sequence,PBM E-score
1,AGGCGACT,0.387
2,CAAGTCAC,0.36
3,GCGATTGA,0.145
4,CGAGTCCG,0.272
5,CACTCTTA,-0.016
6,AAGGACTG,0.184
7,GAAGCCTA,-0.143
8,AATGACGA,0.0304
9,ACCTCCCT,-0.107
10,GAGCACAA,0.0121
11,CTTTCCCC,-0.153
12,ACAAGGGA,-0.248
13,GAAAATAA,0.133
14,GACGACCC,-0.217
15,ACTCACTC,0.371
16,AACTAAGC,0.0808
17,ATCCTTAG,-0.107
18,CCAGAACC,-0.1
19,AGGTCATA,0.171
20,AGCGACCC,-0.196
21,ATGTAGTA,0.0442
22,ATGCAAGA,0.139
23,AAGACTCG,0.373
24,GCTACGAA,-0.0422
25,CTGAGCCA,0.31

row,Sequence,PBM E-score
1,AATACGCT,-0.136
2,GGGCAAGA,-0.0907
3,CATAGCAA,-0.0521
4,ACTTGACA,0.0454
5,GGTGATTA,0.447
6,AATAGTCC,0.241
7,CGCTCATC,0.0112
8,CGAGACGA,-0.0652
9,GTAGTCAC,0.479
10,CGTCTTCA,-0.115
11,TCAAAGCA,0.0603
12,ACACTCTG,-0.0556
13,ATGACGTA,0.0562
14,ACTGGGAC,0.0246
15,GGGCGGCA,-0.406
16,ATACCATG,0.061
17,GACTCGCC,0.371
18,CTAGAGGC,-0.0949
19,GACCTGTA,-0.193
20,AAAAACCT,0.111
21,AGTAGTTA,0.112
22,CGATAGCC,-0.0746
23,GCGTCGCA,0.0193
24,CGATAGAC,0.00233
25,AGTCACTC,0.467

row,Sequence,PBM E-score
1,GTTGGCAA,-0.14
2,CCTGACAC,0.023
3,GGCGCGAA,-0.0884
4,AGCAGGAG,-0.0429
5,ATGGCTCC,0.256
6,ATTAGCCG,-0.106
7,TACTGATA,0.0643
8,CACTCCAC,0.0622
9,TTAGTCAA,0.464
10,AGCGCCGA,-0.00218
11,CGAGAACA,0.0131
12,AACGACTT,0.177
13,CAAAGTCA,0.399
14,GATCATCC,0.171
15,AGTCATAA,0.476
16,ATCAGTCA,0.434
17,ACTCACAA,0.395
18,CCGTTTGA,0.0399
19,AGGACTTA,0.234
20,GATTAATA,0.325
21,CTCTCGAC,-0.0566
22,AAGACACA,0.0498
23,ATGACTGC,0.467
24,ATCAATCC,-0.0246
25,AATAGCTA,-0.0209

row,Sequence,PBM E-score
1,ATATGCAG,0.196
2,ATGATTGC,0.375
3,TGAAGTAA,0.0152
4,CCATAGTC,0.396
5,AATGAATC,0.39
6,GAGCGCGC,-0.194
7,TACTCTAA,-0.042
8,GCTTGCCC,-0.427
9,GAATCACA,0.439
10,AGAGTCAT,0.492
11,TACTCACA,0.367
12,GAGACAGC,0.136
13,AAGACTAT,0.417
14,ATCATGAC,0.369
15,CGTCAACA,-0.189
16,ATAGTAAT,0.291
17,AACTCTAC,-0.212
18,ACCTGACG,-0.192
19,AATCACCA,0.374
20,AACTACTA,-0.0232
21,AGAAGAAC,-0.146
22,AGAGTCCA,0.262
23,GACTCTAC,0.38
24,ACTCCAAT,0.238
25,AAGAGTCA,0.489

row,Sequence,PBM E-score
1,ACATCCCT,-0.0971
2,TATAGTCA,0.467
3,ACGATTGC,0.0745
4,CATGATAA,0.12
5,CTTGATTA,0.303
6,AGTCAAAT,0.412
7,ACGCTGTA,-0.00895
8,ATCGATGC,-0.198
9,GCGATCCA,-0.145
10,CCCTACGA,0.0187
11,CGAGGCTA,-0.0432
12,GTAAGTGA,0.131
13,ATGTAGTC,0.382
14,AGCCGAGA,0.0772
15,CATAATCA,0.413
16,CTATCCCA,-0.208
17,ACTTGACT,0.412
18,AGTTAGTA,0.196
19,ACGGAGTC,0.431
20,CGCTTCCA,-0.24
21,GGCAGCAA,-0.355
22,CAGGTTGA,0.0225
23,CCAATCAC,0.182
24,AAGAGCGG,-0.214
25,GACGAGAC,-0.0639

row,Sequence,PBM E-score
1,TGTCAGAA,-0.00325
2,CAATCCGG,-0.0586
3,AACTATTA,-0.00806
4,GAAATCAC,0.347
5,GGTATCAA,0.0678
6,AGGGATAA,0.093
7,CAATCGAC,0.0905
8,AATCCTCG,-0.0311
9,GTTCCAAA,-0.00663
10,CCGTAGGC,-0.119
11,ATCAGGGG,-0.00776
12,CCTAATCA,0.376
13,CAGGACCC,-0.208
14,CCAGTCAC,0.313
15,CCATCGGA,-0.00521
16,TGTCTTAA,-0.0134
17,CCTAATCC,-0.33
18,ACCGAACT,-0.0318
19,GATTCAAA,0.371
20,AAGACCAG,-0.0791
21,TCGAGCCA,-0.00283
22,AAGGAGTA,0.0121
23,AGAGTCTG,0.147
24,CGACTAGC,0.297
25,GAGGACCA,-0.0209

row,Sequence,PBM E-score
1,GAGTCTTA,0.453
2,CTGATTGC,0.274
3,CGGCCGGC,-0.134
4,AAATGAGC,0.058
5,GAGAGCGA,-0.0993
6,AGTCTCCA,0.27
7,CTGAATCC,0.235
8,CGACTCCG,0.332
9,CAACACAG,0.0802
10,AATCAATG,0.236
11,CCGTTATC,0.0125
12,TCCACAAA,0.0257
13,AATGAGAC,0.257
14,ACTGTTGC,-0.0887
15,CGGGAGTC,0.413
16,ACTCATAG,0.385
17,AGAAGTCC,-0.056
18,ACAGAAGG,-0.0367
19,CACTTTCG,-0.131
20,GAATCTCA,0.101
21,AGATTCCA,0.0276
22,AAGCAGCA,-0.264
